Assay outcomes as filed in PubChem BioAssay.
HT1080 IDH1KD tx – HT-1080 IDH1 knockdown cell toxicity (counter line); HT-1080 IDH1 knockdown viability, ATP luminescence, 48 h; 360,000 compounds, 2% hits; Potency, µM (titrated, usually from 46.1 µM), for inactives: at the top dose activity, negative = toxicity, most hits filed as cytotoxic; AID 686971;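 also: 0% = DMSO wells and -100% = cell-free medium wells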
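Assay cells: HT-1080 with IDH1 knockdown, 750 per well, RPMI/5% FBS. Exposure: 48 h at 37 °C following 2 h pre-incubation. Read: CellTiter-Glo luminescence; fitted concentration-response, curve class assigned.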
HT1080-NT tox – kills 2HG-producing HT-1080-NT fibrosarcoma cells | HT-1080-NT fibrosarcoma viability, CellTiter-Glo ATP luminescence, 48 h | Potency, µM (series often up to 46.1 µM), without a hit: top-dose activity, negative = less viability, usual class: cytotoxic | 360,000 compounds, 1.6% hits;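 also: NT is the 2HG producing partner of a matched IDH1 knockdown line; 0% = DMSO-treated cells and -100% = media-only wells without cells; nearly all actives have a fitted effect of over 55% in size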
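Read-out is CellTiter-Glo luminescence after 10 minutes at room temperature, following 48 hours' compound treatment of HT-1080-NT cells (750 cells/well, RPMI, 5% FBS, 37 degrees C).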
KB-V1 MDR tox – kills drug-selected multidrug resistant KB-V1 cells; KB-V1 MDR cells viability, CellTiter-Glo, 72 h; Potency, µM (series often up to 46.1 µM), most hits filed as cytotoxic; 400,000 compounds, 3.4% hits; AID 1347076; also: nearly all actives have a fitted effect of over 60% in size
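Potencies derive from concentration-effect curves fitted to normalized luminescence (CellTiter-Glo) of KB-V1 cells treated for 72 h at 37 degrees C in phenol-red-free DMEM containing 10% FBS.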
KB-3-1 cytotox – kills parental KB-3-1 adenocarcinoma cells. KB-3-1 viability, CellTiter-Glo ATP luminescence, 72 h. Potency, µM (titrated, usually from 46.1 µM), usual class: cytotoxic. 400,000 compounds, 1.4% hits. AID 1347075; also: nearly all actives have a fitted effect of over 60% in size
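Luminescent ATP read-out (CellTiter-Glo) measures survival of drug-naive KB-3-1 cells after 72 h compound exposure at 37 °C. Titration series was screened from lowest to highest concentration, with DMSO vehicle plates as background controls.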
* marks the source's active call; other numbers are inactive results; i = inactive; ? = inconclusive; . = no result given; ! = a repeat was not active; [ ] = remark or other dose. Shown are actives, neighbours in structure and some others; about 5.7% of the full set was active somewhere. Calls follow the shape of the dose curve; as a rule, active = well fitted curve in the direction sought with a large enough effect; inconclusive = small, poorly fitted or top-dose-only effect, or another doubt; inactive = no such curve, though single readings can be large; an effect the other way counts as inactive or inconclusive. Unless noted, % is scaled to controls: 0 for no effect and ±100 for the full control effect; potency is read from the fitted curve at half-maximal effect.

SMILES | HT1080 IDH1KD tx | HT1080-NT tox | KB-V1 MDR tox | KB-3-1 cytotox
Cc1sc2nc(-c3cccnc3)nc(Cl)c2c1-c1ccccc1 | 10% | 11% | 13µM* | i
c1ccc2c(c1)ncn2CCCCOc1ccc2c(c1)CCC2 | 3% | -3% | ? | ?
CCc1cccc(NC(=O)COc2cc(=O)n(CC)c3ccccc23)c1 | . | . | i | i
Cc1ccc(C(c2nnnn2C(C)(C)C)N(Cc2ccco2)Cc2cccs2)cc1 (stereo unspecified) | -15% | -7% | ? | 16µM*
O=C1OC(Nc2ccc(F)c([N+](=O)[O-])c2)c2ccccc21 (stereo unspecified) | 0% | -3% | i | i
O=C(CNC(=O)C(c1ccccc1)c1ccccc1)N/N=C/c1ccc(O)cc1O | 7.3µM* | ? | i | ?
COc1cc(Cl)c(CC(=O)c2c[nH]c3ccccc23)cc1OC | -7% | -11% | ? | 13µM*
CC/C(=N/NC(=O)c1ccccc1O)c1c(C)[nH]n(-c2ccccc2)c1=O | 26µM* | ? | ? | ?
CCCCn1c(SCC(=O)N2CCCC2)nc2c1c(=O)n(C)c(=O)n2C | -17% | 0% | 9.2µM* | i
COc1ccc(OC)c2sc(N(Cc3cccnc3)C(=O)c3ccc(C(C)=O)cc3)nc12 | . | . | i | i
CCCCNc1nc(=S)n(-c2ccccc2)c(C)c1C(C)=O | 16µM* | ? | i | ?
COc1ccccc1C(C[N+](=O)[O-])c1c(N)n(C)c(=O)n(C)c1=O (stereo unspecified) | ? | ? | 7.3µM* | ?
CCOc1c(Cl)cc(CNc2ccc(S(N)(=O)=O)cc2)cc1OC | -11% | 0% | i | i
COc1cc(O)oc1C=Nc1ccc(C(=O)O)cc1 | ? | ? | 23µM* | ?
Cc1cc(NC(=O)c2cc(-c3ccncc3)nc3ccccc23)ccc1Br | -21% | 3% | 8.2µM* | ?
CC1(C)CC(=O)c2cc(-c3nc(-c4ccc(F)cc4)cs3)c(=O)[nH]c2C1 | . | . | ? | i
CCOc1ccc(C2c3cc(OC)c(OC)cc3CC(=O)N2c2ccc(OC)cc2)cc1 (stereo unspecified) | ? | ? | ? | 18µM*
COC(=O)c1sccc1-c1ccc(C(=O)Nc2cccc(Cl)c2)o1 | -7% | -6% | 16µM* | i
FC(F)(F)c1cccc(-c2ccn3ncnc3n2)c1 | 9% | -3% | 21µM* | i
CCn1c(/C=C/c2c(C)[nH]c3ccccc23)nc2ccccc2c1=O | -1% | -2% | i | i
COc1ccc(-n2c(SCC(=O)Nc3cc(C)cc(C)c3)nc3c(oc4ccccc43)c2=O)cc1 | . | . | i | i
CCOc1ccc(CCNC(=O)CN2C(=O)COc3ccc(S(=O)(=O)N4CCCCCC4)cc32)cc1 | . | . | 9.2µM* | i
Cc1ccccc1Cn1nnc2c(=O)[nH]c(C3CCN(C(=O)c4ccccc4)CC3)nc21 | . | . | i | i
NC(=O)Cn1cc(/C=N\NS(=O)(=O)c2ccc(Cl)cc2)c2ccccc21 | -16% | -11% | i | i
Cc1ccc(C(NC(=O)C2CCN(CCOc3ccc(Cl)cc3)CC2)c2ccccn2)cc1 (stereo unspecified) | ? | ? | i | i
SMILES | HT1080 IDH1KD tx | HT1080-NT tox | KB-V1 MDR tox | KB-3-1 cytotox
COc1cccc(Cn2c(NCc3cccnc3)nc3c2c(=O)n(C)c(=O)n3C)c1 | 5.2µM* | 4.6µM* | i | 3.7µM*
c1ccc(NC2=NCCCCS2)cc1 | -5% | 1% | i | i
C#CCN(C[C@@H]1[C@@H](OC(=O)NCc2ccco2)[C@@H](OC(=O)NCc2ccco2)Cn2c(=O)n(CCCCCC)c(=O)n21)S(=O)(=O)c1ccc(C)cc1 | -6% | -3% | i | ?
Cc1ccccc1NC(=O)CCCSc1nc2ccccc2s1 | 1% | -4% | 15µM* | i
NC(c1csc(NC(=O)Nc2cccc(Cl)c2)n1)C1CCCCC1 (stereo unspecified) | 18µM* | 18µM* | i | ?
O=C(O)c1cccc2cccnc12 | 19% | 19% | i | i
C/C(=N\O)c1ccc2c3ccccc3n(C)c2c1 | -8% | -7% | ? | 2.6µM*
Cc1nc(N)nc(Nc2ccc(Cl)cc2)c1Br | ? | ? | 21µM* | ?
CCC(CO)Nc1nc2ccc(Cl)cc2c2ccccc12 (stereo unspecified) | 18µM* | ? | i | i
O=C1CCc2cc(S(=O)(=O)Nc3ccc(Cl)c(Cl)c3)ccc2N1 | . | . | i | i
COc1ccc(/C=N/NC(=O)c2c(C)nc3ccc(Br)cn23)cc1OC | 4.6µM* | ? | i | i
Cc1ccnc(NC(=S)N2CCN(c3ccc(Br)cc3)CC2)c1 | . | . | i | i
COc1ccc2oc(C(=O)c3ccccc3)c(NC(=O)CN3CCN(C)CC3)c2c1 | 14% | 6% | i | i
CC(=O)N1N=C(c2ccc(C)cc2)OC1c1ccc(Br)cc1 (stereo unspecified) | -10% | -12% | i | i
CCCCN(CC)Cc1c(O)ccc2c(-c3ccccc3)cc(=O)oc12 | -3% | -1% | i | i
O=C1NC[C@H](c2ccccc2)OC(=O)[C@H](Cc2ccc(F)cc2)CC/C=C/C[C@H]1CC(=O)N(CCO)Cc1ccccc1 | . | 26µM* | ? | ?
C=C1C(=O)[C@@]23[C@H](O)C[C@@H]4C(C)(C)CC[C@H](O)[C@]4(C)[C@@H]2C[C@H](O)[C@@H]1[C@H]3O | ? | -29% | ? | ?
CCC(C)NC(=O)c1cc2c(Cl)nc3ccc(C)cc3c2s1 (stereo unspecified) | . | . | i | i
CCN1C(=O)C(CC(=O)Nc2ccc(F)cc2)N(CCCN2CCN(c3ccc(F)cc3)CC2)C1=S (stereo unspecified) | ? | 29µM* | ? | i
CC1(C(=O)Nc2ccc3c(c2)OCO3)Cc2c(-c3ccc4c(c3)OCO4)ccnc2O1 (stereo unspecified) | 2.1µM* | ? | ? | 5.2µM*
O=C1/C(=C/c2ccccc2[N+](=O)[O-])COc2ccccc21 | 18µM* | 8.2µM* | i | i
COc1cccc(/C=N/NC(=O)CSc2ccccc2C)c1OC | 1% | 13% | ? | i
O=C(O)c1cc([N+](=O)[O-])ccc1C(=O)Nc1cccc([N+](=O)[O-])c1 | 17% | 4% | i | i
COC(=O)c1c(C)oc2ccc(N(C(C)=O)S(=O)(=O)c3ccccc3)cc12 | ? | -9% | 2.3µM* | 23µM*
COc1ccc(-n2ncc3c(NCc4ccco4)ncnc32)cc1 | 7% | -6% | 21µM* | i
SMILES | HT1080 IDH1KD tx | HT1080-NT tox | KB-V1 MDR tox | KB-3-1 cytotox
CCOC(=O)N1CCN(S(=O)(=O)c2ccc(C(=O)NNc3nc4cc(C)cc(C)c4s3)cc2)CC1 | ? | ? | i | 4.1µM*
O=c1[nH]cnc2scc(-c3ccc(-c4ccccc4)cc3)c12 | 6% | -1% | i | i
Cc1c(Cl)cccc1NC(=O)Nc1nnc(N(C)C2CCCCC2)s1 | . | . | i | i
CCOc1cccc(C2C=C(c3ccc4c(c3)OCO4)NC(c3ccccc3F)N2)c1O (stereo unspecified) | . | . | i | i
Cc1cccc(N2CCN(C(=O)c3cnn(-c4ccccc4Cl)c3C3CCN(C(=O)OC(C)(C)C)CC3)CC2C)c1 (stereo unspecified) | . | . | i | i
CC(O)(c1cccnc1)c1nc(-c2ccc3ccccc3c2)cs1 (stereo unspecified) | ? | ? | 6.5µM* | ?
CN(C(=O)COC(=O)c1nc(Cl)c(Cl)c(Cl)c1Cl)C1CCS(=O)(=O)C1 (stereo unspecified) | 5.8µM* | 16µM* | ? | ?
